About 7,900 targets were measured; listed, in parts, are those with a hit and a random draw of the rest. About 0.6% of all pairs of compound and target were hits.

Data on 40 targets can be found in the supplement of paper PMC10849652.

Chain of UniProt Q14157 (Q14157 whole entry, looked up): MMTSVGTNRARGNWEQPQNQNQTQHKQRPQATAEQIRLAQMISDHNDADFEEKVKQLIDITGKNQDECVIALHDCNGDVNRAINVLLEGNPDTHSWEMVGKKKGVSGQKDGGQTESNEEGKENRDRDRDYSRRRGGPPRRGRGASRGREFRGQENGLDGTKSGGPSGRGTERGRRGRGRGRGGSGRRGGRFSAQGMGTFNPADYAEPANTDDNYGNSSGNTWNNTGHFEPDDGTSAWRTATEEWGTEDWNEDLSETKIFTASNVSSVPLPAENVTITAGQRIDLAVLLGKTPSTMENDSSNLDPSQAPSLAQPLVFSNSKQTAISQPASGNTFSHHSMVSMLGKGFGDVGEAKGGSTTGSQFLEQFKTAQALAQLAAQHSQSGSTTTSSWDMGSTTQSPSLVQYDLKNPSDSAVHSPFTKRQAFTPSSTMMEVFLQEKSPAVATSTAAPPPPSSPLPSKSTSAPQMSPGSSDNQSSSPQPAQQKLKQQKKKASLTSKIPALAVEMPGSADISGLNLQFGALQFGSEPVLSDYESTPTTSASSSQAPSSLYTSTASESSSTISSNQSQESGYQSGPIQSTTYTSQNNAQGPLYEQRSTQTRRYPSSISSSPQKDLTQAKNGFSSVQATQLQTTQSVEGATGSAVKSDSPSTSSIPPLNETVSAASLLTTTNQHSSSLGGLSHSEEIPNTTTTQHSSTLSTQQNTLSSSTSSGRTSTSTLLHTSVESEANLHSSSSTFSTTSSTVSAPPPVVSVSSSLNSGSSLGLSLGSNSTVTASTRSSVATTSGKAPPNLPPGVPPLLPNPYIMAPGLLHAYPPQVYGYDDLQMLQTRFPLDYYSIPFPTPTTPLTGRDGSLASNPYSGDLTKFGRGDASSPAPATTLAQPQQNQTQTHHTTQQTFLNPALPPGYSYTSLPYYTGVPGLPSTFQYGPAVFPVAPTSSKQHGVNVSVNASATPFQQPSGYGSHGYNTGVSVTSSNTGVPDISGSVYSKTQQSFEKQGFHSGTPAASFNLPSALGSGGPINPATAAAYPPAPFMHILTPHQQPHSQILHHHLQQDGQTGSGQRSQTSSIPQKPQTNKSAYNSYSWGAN
Chain of UniProt Q93008 (Q93008 whole entry, looked up): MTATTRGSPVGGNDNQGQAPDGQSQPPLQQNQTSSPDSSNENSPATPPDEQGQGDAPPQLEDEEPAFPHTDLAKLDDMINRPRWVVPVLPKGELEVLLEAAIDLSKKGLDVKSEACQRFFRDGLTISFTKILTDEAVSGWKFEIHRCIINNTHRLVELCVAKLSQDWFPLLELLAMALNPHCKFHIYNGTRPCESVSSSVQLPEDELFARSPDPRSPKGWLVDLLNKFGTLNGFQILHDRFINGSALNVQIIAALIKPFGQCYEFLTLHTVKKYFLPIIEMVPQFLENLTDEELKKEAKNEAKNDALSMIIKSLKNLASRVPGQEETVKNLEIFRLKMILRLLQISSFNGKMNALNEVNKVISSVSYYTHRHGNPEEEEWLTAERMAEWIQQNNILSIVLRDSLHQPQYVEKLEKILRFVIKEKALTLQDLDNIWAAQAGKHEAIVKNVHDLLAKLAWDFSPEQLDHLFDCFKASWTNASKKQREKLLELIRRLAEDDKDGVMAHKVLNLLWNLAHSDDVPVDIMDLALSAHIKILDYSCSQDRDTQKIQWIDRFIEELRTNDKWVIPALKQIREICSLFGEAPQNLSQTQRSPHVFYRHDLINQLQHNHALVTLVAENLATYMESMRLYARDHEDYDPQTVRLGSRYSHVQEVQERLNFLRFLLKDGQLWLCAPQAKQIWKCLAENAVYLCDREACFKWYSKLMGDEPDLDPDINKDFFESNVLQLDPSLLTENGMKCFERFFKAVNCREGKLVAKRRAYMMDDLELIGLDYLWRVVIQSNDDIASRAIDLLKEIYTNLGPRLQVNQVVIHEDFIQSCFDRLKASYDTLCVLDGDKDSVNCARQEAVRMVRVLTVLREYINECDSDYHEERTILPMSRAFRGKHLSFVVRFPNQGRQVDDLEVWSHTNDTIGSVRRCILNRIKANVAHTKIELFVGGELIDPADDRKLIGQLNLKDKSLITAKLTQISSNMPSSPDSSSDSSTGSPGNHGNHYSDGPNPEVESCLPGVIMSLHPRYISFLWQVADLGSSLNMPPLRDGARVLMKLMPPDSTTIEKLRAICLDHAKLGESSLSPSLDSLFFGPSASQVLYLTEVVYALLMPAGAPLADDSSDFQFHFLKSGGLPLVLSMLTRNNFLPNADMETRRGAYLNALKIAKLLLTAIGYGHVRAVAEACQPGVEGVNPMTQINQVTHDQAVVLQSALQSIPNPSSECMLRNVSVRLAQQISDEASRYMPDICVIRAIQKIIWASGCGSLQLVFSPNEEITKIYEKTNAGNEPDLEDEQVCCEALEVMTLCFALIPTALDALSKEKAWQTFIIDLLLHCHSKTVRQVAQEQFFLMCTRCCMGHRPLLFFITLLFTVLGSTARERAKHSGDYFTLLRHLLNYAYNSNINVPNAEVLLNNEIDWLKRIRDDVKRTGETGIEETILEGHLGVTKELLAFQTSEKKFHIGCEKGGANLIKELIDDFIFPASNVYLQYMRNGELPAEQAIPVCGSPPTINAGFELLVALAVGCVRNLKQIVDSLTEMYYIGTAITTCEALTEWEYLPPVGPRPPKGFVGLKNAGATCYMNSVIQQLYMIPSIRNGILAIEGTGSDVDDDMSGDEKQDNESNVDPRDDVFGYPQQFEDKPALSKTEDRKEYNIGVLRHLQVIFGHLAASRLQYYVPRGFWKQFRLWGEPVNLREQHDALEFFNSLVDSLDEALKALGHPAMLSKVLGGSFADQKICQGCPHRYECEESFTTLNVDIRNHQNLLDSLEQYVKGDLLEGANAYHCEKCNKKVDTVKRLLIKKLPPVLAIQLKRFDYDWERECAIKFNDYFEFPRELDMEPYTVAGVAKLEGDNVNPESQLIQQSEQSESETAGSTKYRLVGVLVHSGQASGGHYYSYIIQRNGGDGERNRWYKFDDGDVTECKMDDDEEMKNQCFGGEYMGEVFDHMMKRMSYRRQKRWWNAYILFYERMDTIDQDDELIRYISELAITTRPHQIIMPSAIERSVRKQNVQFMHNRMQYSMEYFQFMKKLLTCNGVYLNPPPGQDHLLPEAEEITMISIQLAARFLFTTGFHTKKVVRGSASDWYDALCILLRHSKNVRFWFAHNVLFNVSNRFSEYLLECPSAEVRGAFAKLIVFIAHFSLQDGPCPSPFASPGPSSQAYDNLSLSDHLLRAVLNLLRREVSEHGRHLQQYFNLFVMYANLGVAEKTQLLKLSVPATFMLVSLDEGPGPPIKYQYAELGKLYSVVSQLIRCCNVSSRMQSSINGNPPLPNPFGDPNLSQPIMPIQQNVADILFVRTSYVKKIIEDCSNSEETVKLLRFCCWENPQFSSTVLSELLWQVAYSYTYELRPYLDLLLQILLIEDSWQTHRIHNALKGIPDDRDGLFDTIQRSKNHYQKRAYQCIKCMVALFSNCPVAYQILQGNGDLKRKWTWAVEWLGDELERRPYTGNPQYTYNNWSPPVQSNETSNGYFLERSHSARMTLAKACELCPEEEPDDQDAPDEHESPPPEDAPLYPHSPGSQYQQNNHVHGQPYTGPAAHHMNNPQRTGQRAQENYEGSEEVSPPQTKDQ
Chain of UniProt Q9H6R7 (Q9H6R7 whole entry, looked up): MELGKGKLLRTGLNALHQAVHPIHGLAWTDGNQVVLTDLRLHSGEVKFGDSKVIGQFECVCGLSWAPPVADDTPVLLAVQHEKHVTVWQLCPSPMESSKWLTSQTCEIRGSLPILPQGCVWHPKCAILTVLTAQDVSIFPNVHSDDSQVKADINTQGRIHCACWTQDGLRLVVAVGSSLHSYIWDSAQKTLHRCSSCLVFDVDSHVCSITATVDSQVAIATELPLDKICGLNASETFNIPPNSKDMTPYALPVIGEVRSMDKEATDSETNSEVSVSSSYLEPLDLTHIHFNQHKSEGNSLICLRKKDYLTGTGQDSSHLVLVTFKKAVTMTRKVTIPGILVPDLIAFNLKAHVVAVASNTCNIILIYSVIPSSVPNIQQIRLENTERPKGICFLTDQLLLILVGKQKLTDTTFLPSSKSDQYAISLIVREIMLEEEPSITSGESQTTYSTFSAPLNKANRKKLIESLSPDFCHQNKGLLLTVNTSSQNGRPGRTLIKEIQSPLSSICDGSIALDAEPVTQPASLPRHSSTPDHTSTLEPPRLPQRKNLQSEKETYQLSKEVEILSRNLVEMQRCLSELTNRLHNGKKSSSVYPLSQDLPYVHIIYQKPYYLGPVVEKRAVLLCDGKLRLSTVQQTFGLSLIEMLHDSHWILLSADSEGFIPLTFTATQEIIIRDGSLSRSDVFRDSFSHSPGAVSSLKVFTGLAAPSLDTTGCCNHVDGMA
Chain of UniProt O60784 (O60784 whole entry, looked up): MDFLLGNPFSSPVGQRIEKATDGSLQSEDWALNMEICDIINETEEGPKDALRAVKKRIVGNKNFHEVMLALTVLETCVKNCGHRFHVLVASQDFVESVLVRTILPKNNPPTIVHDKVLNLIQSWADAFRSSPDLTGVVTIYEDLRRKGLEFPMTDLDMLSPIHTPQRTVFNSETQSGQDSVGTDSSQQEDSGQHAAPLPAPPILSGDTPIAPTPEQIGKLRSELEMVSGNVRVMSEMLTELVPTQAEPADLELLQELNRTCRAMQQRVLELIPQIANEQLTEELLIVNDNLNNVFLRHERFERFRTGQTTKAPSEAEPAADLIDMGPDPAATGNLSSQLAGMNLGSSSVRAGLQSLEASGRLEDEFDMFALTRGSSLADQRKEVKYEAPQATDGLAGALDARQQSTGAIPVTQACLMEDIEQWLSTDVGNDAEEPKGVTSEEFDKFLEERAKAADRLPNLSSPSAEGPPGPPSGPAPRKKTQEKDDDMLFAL
Chain of UniProt Q9UEU0 (Q9UEU0 whole entry, looked up): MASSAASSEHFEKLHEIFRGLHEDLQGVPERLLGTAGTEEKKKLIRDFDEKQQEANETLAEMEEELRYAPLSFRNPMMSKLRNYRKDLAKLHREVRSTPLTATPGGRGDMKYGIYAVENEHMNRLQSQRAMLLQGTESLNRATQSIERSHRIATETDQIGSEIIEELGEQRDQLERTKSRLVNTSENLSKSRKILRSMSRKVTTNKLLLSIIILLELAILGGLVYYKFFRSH

Compound in this assay: c1cn2cc(-c3ccc4cn[nH]c4c3)nc(Nc3ccc(N4CCOCC4)cc3)c2n1 [entospletinib]
Briefly: log2 fold change, soluble protein after heating vs DMSO (PISA); higher = thermal stabilisation; K562 cells, 10 uM, 30 min; active = over 0.2 and 3.5 SD of the protein, either way, in both replicates (recomputed). An outline of the steps:
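K562 cells at 2×10^6 cells/mL were exposed to 10 μM compound for 30 min, then aliquots were heated for 3 min across 48°C-58°C, pooled, and extracted in PBS containing 0.5% NP-40 at 4°C. The supernatant after 21,000xg for 90 min was taken as soluble protein and measured by TMTpro 16plex LC-MS/MS with channel sums equalised. Thermal stability is reported relative to control samples, with values from duplicates. Fold changes are given on a log2 scale.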
Regarding UBIAD1 (UniProt Q9Y5Z9), the log2 fold change was -0.013 (inactive).
The same measure for USP25 isoform 3 (UniProt Q9UHP3): 0 (inactive); for USP14 (UniProt P54578): -0.03 (inactive); for UBE2J2 isoform 3 (UniProt Q8N2K1): -0.028 (inactive).
Turning to TMEM104 (UniProt Q8NE00), the log2 fold change is 0.001 (inactive).
The same measure for USP9X (UniProt Q93008): -0.01 (inactive); for TMEM70 (UniProt Q9BUB7): -0.009 (inactive).
With TMEM8A (UniProt Q9HCN3) the figure was -0.002 (inactive); with VPS39 (UniProt Q96JC1), -0.007 (inactive); with TMEM106B (UniProt Q9NUM4), -0.049 (inactive).
The same measure for TRABD (UniProt Q9H4I3): 0.047 (inactive); for TMEM189-UBE2V1 (UniProt I3L0A0): -0.017 (inactive); for UBE2E3 (UniProt Q969T4): -0.002 (inactive).
VTI1A (UniProt Q96AJ9): the log2 fold change is 0.013 (inactive).
With UBE2Q1 (UniProt Q7Z7E8) the figure was 0.007 (inactive); with UBXN10 (UniProt Q96LJ8), 0.013 (inactive); with TRIP10 (UniProt Q15642), 0.061 (inactive).
The same measure for UBAP2L isoform 5 (UniProt Q14157): -0.007 (inactive); for UCHL5 (UniProt Q9Y5K5): -0.023 (inactive).
With TRIM4 (UniProt Q9C037) the figure was 0.089 (inactive).
TRAPPC6B (UniProt Q86SZ2): the log2 fold change was -0.003 (inactive).
The same measure for TOM1 isoform 2 (UniProt O60784): 0.009 (inactive).
Regarding TSFM (UniProt P43897), the log2 fold change is -0.191 (inactive).
The same measure for USP24 (UniProt Q9UPU5): 0.016 (inactive); for TXNRD1 (UniProt Q16881): 0.054 (inactive).
With UBR2 (UniProt Q8IWV8) the figure was 0.029 (inactive).
The same measure for UBAP2L isoform 1 (UniProt Q14157): -0.065 (inactive).
On to VKORC1 (UniProt Q9BQB6), for which the log2 fold change was 0.006 (inactive).
The same measure for XPO6 (UniProt Q96QU8): -0.027 (inactive); for TMEM208 (UniProt Q9BTX3): -0.062 (inactive).
With USO1 isoform 2 (UniProt O60763) the figure was -0.017 (inactive); with TNPO3 (UniProt Q9Y5L0), -0.048 (inactive); with TOM1L1 (UniProt O75674), 0.038 (inactive).
The same measure for U2AF2 (UniProt P26368): 0.107 (inactive).
As for VTI1B (UniProt Q9UEU0), the log2 fold change was 0.082 (inactive).
The same measure for UBLCP1 (UniProt Q8WVY7): -0.013 (inactive); for TMEM164 (UniProt Q5U3C3): 0.007 (inactive).
With WDCP (UniProt Q9H6R7) the figure was -0.024 (inactive); with TSG101 (UniProt Q99816), -0.014 (inactive); with UBAP1 isoform 4 (UniProt Q9NZ09), 0.005 (inactive).
